Source: PubChem BioAssay AID485346 (Sanford-Burnham Center for Chemical Genomics, 2010)
The campaign covered roughly 330,000 compounds. About 10,000 (3%) were called active.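 How the source made its calls: active means inhibition of at least 50% at 8 µM in the primary screen; inactive means the rest.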 The entries come from a sample that favours actives as a whole.

target: Protein Mdm4 (Homo sapiens) + E3 ubiquitin-protein ligase Mdm2 (Homo sapiens) (UniProt O15151+Q00987); assay: disruptors of Mdm2/MdmX RING complex – cell-based, luminescence, split luciferase, SaOS-2, uHTS, primary screen (AID 485346); conditions: SaOS-2 split-luciferase Mdm2/MdmX complementation, at 8 µM, stronger effect = higher value
Sequence (O15151 whole entry, looked up): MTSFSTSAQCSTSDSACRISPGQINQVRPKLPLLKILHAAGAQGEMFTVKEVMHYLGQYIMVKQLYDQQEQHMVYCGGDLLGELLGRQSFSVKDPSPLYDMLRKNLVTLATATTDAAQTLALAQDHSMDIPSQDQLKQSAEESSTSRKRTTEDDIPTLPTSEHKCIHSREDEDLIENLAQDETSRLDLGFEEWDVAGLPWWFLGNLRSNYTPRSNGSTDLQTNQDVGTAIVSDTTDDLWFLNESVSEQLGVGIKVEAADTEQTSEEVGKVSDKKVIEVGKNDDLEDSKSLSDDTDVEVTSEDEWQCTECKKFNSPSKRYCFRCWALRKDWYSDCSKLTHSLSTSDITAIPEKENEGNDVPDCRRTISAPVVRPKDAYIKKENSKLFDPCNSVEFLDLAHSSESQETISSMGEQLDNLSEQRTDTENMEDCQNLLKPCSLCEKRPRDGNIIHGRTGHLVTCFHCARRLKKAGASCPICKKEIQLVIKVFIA
Sequence (Q00987 whole entry, looked up): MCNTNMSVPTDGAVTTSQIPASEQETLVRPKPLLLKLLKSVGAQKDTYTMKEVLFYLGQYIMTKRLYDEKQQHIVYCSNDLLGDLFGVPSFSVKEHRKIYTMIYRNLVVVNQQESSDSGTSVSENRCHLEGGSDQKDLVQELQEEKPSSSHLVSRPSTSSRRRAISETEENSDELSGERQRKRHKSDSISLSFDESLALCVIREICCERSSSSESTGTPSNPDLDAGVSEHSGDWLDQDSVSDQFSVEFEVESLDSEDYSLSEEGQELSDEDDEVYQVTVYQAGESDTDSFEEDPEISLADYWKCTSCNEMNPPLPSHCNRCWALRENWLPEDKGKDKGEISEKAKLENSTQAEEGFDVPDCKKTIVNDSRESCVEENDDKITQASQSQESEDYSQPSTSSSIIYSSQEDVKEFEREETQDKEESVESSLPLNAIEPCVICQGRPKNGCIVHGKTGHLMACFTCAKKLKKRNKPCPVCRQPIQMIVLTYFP

inhibition, inactive:
Cc1cccc(C)c1NC1=NC(=S)N(c2ccc(N(C)C)cc2)C1(C)C 13.2%
COc1ccc(-c2c(C)cc3oc(=O)cc(-c4ccccc4)c3c2C)cc1C=O 27.5%
COc1ccccc1C1=CC(=O)C[C@H](c2ccc(F)cc2)C1 -0.761%
CSc1ccccc1NC(=O)COC(=O)CCCOc1ccc(C)cc1 2.26%
COc1cccc(Cn2cc(/C=N/NC(=O)c3cc(O)cc(O)c3)c3ccccc32)c1 23.5%
Fc1ccc(-c2ccc(CNCc3ccccn3)o2)cc1Cl 1.76%
CCOC(=O)c1ccc(NC(=O)c2nc[nH]c2C(=O)NCc2ccccc2)cc1 33.2%
O=C(c1ccccc1)N1N=C(c2ccccc2O)CC1c1ccc(Br)cc1 (stereo unspecified) 12%
CC(Nc1nc(N2CCOCC2)nc2ccccc12)c1ccccc1 (stereo unspecified) -0.119%
NC(=O)C(Cc1ccccc1)NC(=O)C12CC3CC(CC(C3)C1)C2 (stereo unspecified) 2.27%
N#CC1(NC(=O)COC(=O)CSc2ccc(F)cc2)CCCCC1 6.22%
Cc1ccc(N2C(=O)c3ccccc3C2(O)c2ncc[nH]2)cc1 (stereo unspecified) 11%
CN(Cc1ccccc1)C(=O)CSc1nc2ccccc2[nH]1 -10.7%
COc1ccc(NC(=O)c2ccco2)cc1NC(=O)c1ccc(C#N)cc1F 5.85%
O=C(Cc1nc2ccccc2[nH]c1=O)c1ccc(Cl)cc1 -186%
CCOc1ccccc1NS(=O)(=O)c1cc2c3c(c1)C(C)C(=O)N3CCC2 (stereo unspecified) 14.9%
Cc1cc(C(=O)Cn2cnc3cc([N+](=O)[O-])ccc3c2=O)c(C)n1CC1CCCO1 (stereo unspecified) -7.26%
CCCC(=O)Nc1nc2ccc(NC(=O)c3c(F)c(F)c(OC)c(F)c3F)cc2s1 40.2%
Cc1nn(CC(=O)NCCc2ccccc2)c(=O)c2cc3occc3n12 19%
Cc1cccc(Nc2nc(-c3ccccc3)cs2)n1 -222%
O=C(CN1CCOCC1)Nc1cccc([N+](=O)[O-])c1 14.4%
N/C(=N\OC(=O)Cc1ccccc1[N+](=O)[O-])c1ccc(Br)cc1 -0.461%
Cc1nc2ccccc2c(=O)n1NC(=O)c1ccccc1 -5.89%
COc1ccc(Cl)cc1NC(=O)CN(C)C(=O)c1cc2ccccc2cc1OC 29.4%
CCN(C[C@H]1N[C@@](CC)(C(=O)OC)[C@H]2C(=O)N(Cc3ccccc3)C(=O)[C@@H]12)S(=O)(=O)c1ccccc1 9.24%
O=C(Nc1ccc2c(c1)OCO2)C1CC1(Cl)Cl (stereo unspecified) 18%
COc1ccc(N(C(=O)c2snc(C(N)=O)c2N)C(C(=O)NC2CCCC2)c2ccc(C)o2)c(OC)c1 (stereo unspecified) 8.7%
CNc1ccc(SC#N)cc1 0.392%
COCCN1C(=O)N[C@@H](c2ccccc2)C(C(=O)OC)=C1C -16.5%
O=C(c1cccc(S(=O)(=O)N2CCCC2)c1)N(Cc1ccco1)C1CCS(=O)(=O)C1 (stereo unspecified) 10.9%
CCCCOc1ccc(C(=O)N/C(=C/C=C/c2ccccc2)C(=O)N2CCOCC2)cc1 -5.91%
COc1cc(C(=O)OCC(=O)NC23CC4CC(CC(C4)C2)C3)cc(OC)c1OC 11.3%
C#CCOCCOCCOCCNc1nc(N2CCN(C(=O)CCCCCCCCCCNC(=O)[C@H]([C@@H](C)CC)n3cc(CCCCN=C(N)N)nn3)CC2)nc(N2CCN(C(=O)CCCCCCCCCCNC(=O)[C@H](CO)n3cc(CCCSC)nn3)CC2)n1 12.1%
C=CCN1C(=O)C(O)(CC(=O)c2ccc(Cl)cc2)c2ccccc21 (stereo unspecified) 4.99%
CN(C)CCCNC(=O)/C=C/c1ccc(OCc2c(F)cccc2Cl)cc1 41.4%
COc1ccc(Cl)cc1NC(=O)NC(C)C(C)(C)C (stereo unspecified) -21.5%
Cc1ccc2c(N)c(C(=O)c3ccccc3)sc2n1 20.5%
COc1ccc(N2CCN(C(CNS(=O)(=O)c3ccc(C)cc3)c3ccccc3)CC2)cc1 (stereo unspecified) 10.9%
Cc1csc(=O)n1CCC(=O)OCC(=O)NNC(=O)c1ccc(Br)cc1 8.79%
COC1=C(N2CCOCC2)C(=O)c2ccccc2C1=O 17.1%
CN(Cc1ccccc1)C(=O)c1cccc(C(=O)N(C)Cc2ccccc2)c1 -13.2%
COc1cccc(NC(=O)CSc2nnc(C3CCCCC3)n2N)c1 18.3%
Cn1nc(-c2ccccc2)c(CO)c1Sc1ccccc1 8.85%
COc1cc(C)cc(CN2CCC(Cc3ccccc3)CC2)c1O -29.4%
Cc1nnc(NC(=O)C(c2ccccc2)c2ccccc2)s1 7.45%
CCOC(=O)C1(CCOc2ccccc2)CCN(Cc2ccc(C#CCCO)cc2)CC1 27.4%
CCCC(CNC(=O)COC(=O)C1=NNC(=O)CC1)c1ccc(Cl)cc1Cl (stereo unspecified) -11.5%
C=CCn1c(=S)[nH]c2nc3c(cc2c1=O)COC(C)(C)C3 -32.6%
O=S(=O)(NCC1CN(S(=O)(=O)c2ccc3c(c2)OCCO3)C1)c1c(F)cccc1F -1.76%

inhibition, active:
CCCCNC(=O)C(C)N(CCN(C)C)C(=O)CCCCCN1C(=O)NC(c2ccc(Cl)cc2)C(C(=O)OCc2ccccc2)=C1C (stereo unspecified) 97.4%
O=C(/C=C/c1ccc(Cl)c([N+](=O)[O-])c1)c1ccc(O)cc1 98.7%
CCCC(=O)Nc1nc2ccc(NC(=O)c3cccnc3)cc2s1 56.4%
COc1ccc2[nH]c(=O)c(CN(Cc3cccnc3)S(=O)(=O)c3ccccc3F)cc2c1 63.9%
CN(C)c1ccc(-n2cccc2/C=C2/SC(=Nc3ccc(F)cc3)NC2=O)cc1 53.3%
COc1ccc(Nc2ncnc3ccc(Br)cc23)c(OC)c1 76.4%
COc1ccc(-c2nc3cc(C)ccn3c2NC2CCCCC2)cc1SC1CCCCC1 92.7%
CCOC(=O)c1ccc(NC(=O)c2nc[nH]c2C(=O)N[C@@H](CCCCNC(=O)OC(C)(C)C)C(=O)OC(C)(C)C)cc1 53.6%
CC1CN(C(=O)CCC(=O)NCCCN2CCC(Cc3ccccc3)CC2)c2cc(Cl)ccc2O1 (stereo unspecified) 90.6%
O=C1Nc2cc(C(=O)N3CCC(N4CCCCC4)CC3)ccc2S/C1=C\c1ccccc1 54.5%
O=C(NCC#CCSc1nnc(-c2cccc3ccccc23)o1)c1cccs1 81.5%
Clc1ccc2c(c1)C1=C(C(c3ccncc3)O2)C(c2ccc(Br)cc2)n2ncnc2N1 (stereo unspecified) 70.4%
